In all, about 16,000 compounds went through this assay and about 5,700 (36%) were called active. Inconclusive results (about 24%) are left out. The list shows a part of the results. A number with no mark means an inactive call. The call rests on the fitted dose curve; in most records, active means well fitted curve in the direction sought with a large enough effect; inconclusive means small, poorly fitted or top-dose-only effect, or effect the other way; inactive means no such curve, though single readings can be large or run the other way.
Each compound was assayed against Cytochrome P450 1A2 (Homo sapiens) (UniProt P05177) (assay: Cytochrome panel assay with activity outcomes). Settings: recombinant CYP, pro-luciferin dealkylation, luminescence, p450-cyp1a2; series mostly up to 57.1 µM.
Chain of Cytochrome P450 1A2 (Homo sapiens) (P05177 whole entry, looked up): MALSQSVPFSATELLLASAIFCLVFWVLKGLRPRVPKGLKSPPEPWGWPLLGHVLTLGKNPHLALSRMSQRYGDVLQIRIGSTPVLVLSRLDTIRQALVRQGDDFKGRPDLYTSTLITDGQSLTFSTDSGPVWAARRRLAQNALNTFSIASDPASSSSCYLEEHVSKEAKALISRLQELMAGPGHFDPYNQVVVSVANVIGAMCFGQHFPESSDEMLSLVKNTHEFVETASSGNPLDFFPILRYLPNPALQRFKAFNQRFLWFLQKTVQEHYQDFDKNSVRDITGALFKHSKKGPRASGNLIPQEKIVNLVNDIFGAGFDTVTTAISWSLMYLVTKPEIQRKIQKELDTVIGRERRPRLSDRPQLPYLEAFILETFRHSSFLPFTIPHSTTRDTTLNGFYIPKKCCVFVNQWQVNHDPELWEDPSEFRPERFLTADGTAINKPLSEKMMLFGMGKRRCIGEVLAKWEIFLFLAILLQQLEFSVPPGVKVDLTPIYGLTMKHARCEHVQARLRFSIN
`O=C(N/N=C/c1ccccn1)c1ccc(Br)o1` was tested, and the AC50 was 6.31 µM (active).
For `Cc1cccc(Cn2cnc3c(NS(C)(=O)=O)c(C)c(C)cc32)c1`, the AC50 was 3.16 µM (active).
In the case of `CCn1c(CCNC(=O)c2ccc(Cl)cc2Cl)n[nH]c1=S`, the AC50 is reported as “inactive”.
`Cc1sc(NC(=O)c2ccco2)c(C(c2ccncc2)N2CCOCC2)c1C` (stereo not drawn) was tested, and the AC50 was “inactive”.
For `CCC[C@@H]1C[C@@]1(CCC)C(NC(=O)c1ccccc1)c1cccc(Cl)c1` (stereo partly drawn), the AC50 was “inactive”.
For `CCC(=O)c1ccc2c(c1)N(CCCN(C)C)c1ccccc1S2`, the AC50 was 0.631 µM (active).
For `COc1ccc(NC(=O)N2CCCC3(CCN(C(=O)c4csnn4)CC3)C2)cc1`, the AC50 was “inactive”.
In the case of `O=C(/C=C/c1ccccc1Cl)NCCN1CCOCC1`, the AC50 is reported as “inactive”.
`COc1ccc(NC(=O)c2cc3n(n2)C(C(F)(F)F)CC(c2ccc4c(c2)OCO4)N3)cc1OC` (stereo not drawn) was tested, and the AC50 was “inactive”.
`CCn1nnnc1SCC(=O)c1ccc2c(c1)OCCO2` was tested, and the AC50 was 8.91 µM (active).
`COC(=O)c1cc(NC(=O)N2c3ccccc3Sc3ccccc32)cc(C(=O)OC)c1` was tested, and the AC50 was 3.16 µM (active).
In the case of `CCCn1c(N)c(C(=O)CSc2nc(C)cs2)c(=O)n(C)c1=O`, the AC50 is reported as 15.8 µM (active).
For `CCSc1nnc(NC(=O)C(C(F)(F)F)C(F)(F)F)s1`, the AC50 was 15.8 µM (active).
`O=C(O)c1ccc(C(=O)c2ccccc2)c(C(=O)O)c1` was tested, and the activity, negative = inhibition was 3.14% [at 2.29 µM].
For `COc1ccc(CCN2C(=O)C(Oc3ccccc3C)C2c2ccc3c(c2)OCO3)cc1OC` (stereo not drawn), the AC50 was “inactive”.
`Cn1c(=O)c2[nH]cnc2n(C)c1=O` was tested, and the AC50 was “inactive”.
For `CCCNC(=S)Nc1ccc(Br)cc1`, the AC50 was 7.08 µM (active).
For `COc1ccc(-c2ccc(N)[n+](CCCC(=O)O)n2)cc1`, the AC50 was “inactive”.
For `N/C(=N\OC(=O)Cc1ccc(Cl)cc1)c1cccnc1`, the AC50 was 11.2 µM (active).
For `Clc1cccc(C=NC=Nc2cccc(Cl)c2)c1`, the AC50 was 0.631 µM (active).
`CC1Cc2ccccc2N1C(=O)Cn1c(=O)cc(O)c2ccccc21` (stereo not drawn) was tested, and the AC50 was 14.1 µM (active).
`Cc1ccc(-c2nn(-c3ccccc3)cc2/C=N/NS(=O)(=O)c2ccccc2)cc1` was tested, and the AC50 was 4.47 µM (active).
For `Cc1ccc(-n2nc(C)c3c2OC(N)=C(C#N)C3c2ccco2)cc1` (stereo not drawn), the AC50 was 8.91 µM (active).
`CCOCCCNC(=O)CCS(=O)(=O)Cc1ccc(C)cc1` was tested, and the AC50 was “inactive”.
For `CCOc1ccc(Cl)cc1CNCCNCCO`, the AC50 was 15.8 µM (active).
With `CN(C)c1ncc2ncc(=O)n(CCC#N)c2n1` the AC50 was 12.6 µM (active).
For `CS(=O)(=O)N1CCC2(CCN(Cc3nccs3)CC2)CC1`, the AC50 was “inactive”.
In the case of `Cn1cccc1C(=O)N1CCC2(CC1)CN(C(=O)Nc1ccccc1)C2`, the AC50 is reported as “inactive”.
`Cc1cnc(CNc2ccnc(-c3ccoc3)n2)cn1` was tested, and the AC50 was 12.6 µM (active).
With `Cc1cc(C(C)(C)C)c(O)c(C)c1CC1=NCCN1` the AC50 was “inactive”.
In the case of `O=C(CSc1nc2ccccc2c2ccccc12)c1ccccc1`, the AC50 is reported as 0.251 µM (active).
With `CCOc1ccc(N2C(=O)c3cccnc3C2=O)cc1` the AC50 was “inactive”.
For `Cn1c(O)c(C(C#N)=C2N=c3ccccc3=N2)c2ccccc21`, the AC50 was 1.58 µM (active).
In the case of `Cc1ccc(C(=O)COC(=O)CNC(=O)C(c2ccccc2)c2ccccc2)cc1[N+](=O)[O-]`, the AC50 is reported as “inactive”.
With `O=C(Nc1ccc(-c2cc3ccccc3oc2=O)c(Cl)c1)c1cccnc1` the AC50 was “inactive”.
In the case of `O=C(CSc1nnc(-c2ccccc2)n1-c1ccccc1)c1cccs1`, the AC50 is reported as 14.1 µM (active).
In the case of `CCN(CCO)C[C@H]1CCC[C@H]2CCCC[C@@H]21`, the AC50 is reported as 5.01 µM (active).
With `CCN(CC)C(=O)C1CCN(S(=O)(=O)c2ccc3oc4ccccc4c3c2)CC1` the AC50 was “inactive”.
With `Nc1ccc(Sc2cnn(-c3ccccc3)c(=O)c2Cl)cc1` the AC50 was 5.01 µM (active).
In the case of `C[N+]1(CCOc2ccc([N+](=O)[O-])cc2)CCOCC1`, the AC50 is reported as “inactive”.
With `CO[C@@H]1COC(=O)[C@H](CCSC)NC(=O)C/C=C\[C@@H](C)COC(=O)[C@@H]2CCCN2C(=O)C/C=C\[C@H]1C` the activity, negative = inhibition was 7.24% [at 11.4 µM].
In the case of `CS(=O)(=O)c1cnc2c(-c3ccc(F)cc3)cnn2c1N`, the AC50 is reported as 3.55 µM (active).
In the case of `Cc1cccc(C)c1-n1c(SCC(=O)NCc2ccco2)nc2ccccc2c1=O`, the AC50 is reported as “inactive”.
`CC(N)=NCc1cccc(CN)c1` was tested, and the AC50 was “inactive”.
For `COc1ccc(NC(C)=O)cc1NC(=O)CN1CCN(C2c3ccccc3-c3ccccc32)CC1`, the AC50 was 28.2 µM (active).
With `O=C(NC(=S)N(CCCCO)C1CCCCC1)c1sc2ccccc2c1Cl` the AC50 was 1.26 µM (active).
For `Cc1nnc(SCC2=C(C(=O)O)N3C(=O)[C@@H](NC(=O)Cn4cnnn4)[C@@H]3SC2)s1`, the AC50 was “inactive”.
In the case of `COc1ccc(CNC(=O)Nc2cccs2)cc1OC`, the AC50 is reported as 12.6 µM (active).
`CC(=O)c1ccc(-n2nnnc2SCC(=O)Nc2cccc(NC(=O)c3ccco3)c2)cc1` was tested, and the AC50 was 0.501 µM (active).
`CCO[P@]1(=O)OC[C@@H]2O[C@H](n3cnc4c(N)ncnc43)[C@H](O)[C@@H]2O1` gave an activity, negative = inhibition of -15.6% [at 2.29 µM].
In the case of `Cc1ccc(OCCCn2c(=O)sc3ccccc32)cc1`, the AC50 is reported as “inactive”.
`c1ccc(Nc2ncncc2-c2ccoc2)cc1` was tested, and the AC50 was 1 µM (active).
In the case of `c1cncc(CNc2ncncc2-c2cccnc2)c1`, the AC50 is reported as 5.01 µM (active).
For `Cc1ccc(CNC(=O)C2CCC(=O)N2C2CCCCC2)cc1` (stereo not drawn), the AC50 was “inactive”.
`CN(C)S(=O)(=O)Oc1ccccc1C(=O)Nc1cccc(C(F)(F)F)c1` was tested, and the AC50 was 8.91 µM (active).
With `CC1=C(C#N)C(Nc2ccc(Cl)cn2)(C(F)(F)F)C(=O)N1` (stereo not drawn) the AC50 was “inactive”.
For `Cc1ccc(C2CC(=O)c3cnc(N4CCc5ccccc5C4)nc3C2)cc1` (stereo not drawn), the AC50 was “inactive”.
With `CN(CC(=O)O)Cc1c(O)c(Cl)cc(Cl)c1Cl` the activity, negative = inhibition was -0.983% [at 2.29 µM].
`CCC(=O)n1nc(-c2ccc(OC)cc2)nc1N` was tested, and the AC50 was 2 µM (active).
With `CCC/C=C(\CCC)C(NC(=O)c1cccs1)c1ccc(C(=O)OC)cc1` (stereo not drawn) the AC50 was 5.01 µM (active).
In the case of `CCOc1ccc(CSC(CC(=O)O)C(=O)O)cc1` (stereo not drawn), the AC50 is reported as “inactive”.
`CO/N=C(\C)CCN1CCCCc2nc(C)c(C)cc21` was tested, and the activity, negative = inhibition was -3.72% [at 11.4 µM].
With `COc1ccccc1OCCOc1ccc(/C=C2/C(=N)N3OC(C)=CC3=NC2=O)cc1OC` the AC50 was “inactive”.
Compound `CCOC(=O)CCN1C(=O)[C@H]2[C@H]3[C@H](O)[C@H](O)C/C(=N/OC[C@@H](O)COCc4ccco4)[C@@H]3CC[C@@H]2C1=O` has an activity, negative = inhibition of -1.07% [at 11.4 µM].
With `CCCCCOc1ccc(C(=O)NCC2(c3ccccc3)CCOCC2)cc1` the AC50 was 15.8 µM (active).
With `CCCS(=O)(=O)N1CCCC(C(=O)NCCCOCC)C1` (stereo not drawn) the AC50 was “inactive”.
For `COC(=O)C1Cc2c([nH]c3ccccc23)CN1` (stereo not drawn), the AC50 was 0.398 µM (active).
With `Nc1ccc(S(=O)(=O)Nc2ccccn2)cc1` the AC50 was “inactive”.
`CC1=C(C(=O)O)N2C(=O)C(NC(=O)c3ccn(C)n3)C2SC1` (stereo not drawn) was tested, and the AC50 was “inactive”.
In the case of `Cc1nc(N2CCOCC2)nc(N2CCN(c3ccccc3)CC2)c1[N+](=O)[O-]`, the AC50 is reported as 7.08 µM (active).
With `Cc1cc(NC(=O)c2cccc(F)c2)no1` the AC50 was 17.8 µM (active).
For `CN(Cc1ccco1)c1nc(-c2ccc3c(c2)OCO3)nc2ccccc12`, the AC50 was 0.501 µM (active).
`COc1ccccc1C/C(N)=N/OC(=O)c1ccc(C)c([N+](=O)[O-])c1` was tested, and the AC50 was 14.1 µM (active).
`CCc1nc2cc(CC(=O)O)ccc2o1` was tested, and the AC50 was “inactive”.
With `CC(C)(C)c1ccc(C(=O)NC(Cc2ccccc2)C(=O)O)cc1` (stereo not drawn) the AC50 was “inactive”.
Compound `Cn1c(=O)c2[nH]c(CCCCc3nc4c([nH]3)c(=O)n(C)c(=S)n4C)nc2n(C)c1=S` has an activity, negative = inhibition of -13.8% [at 2.29 µM].
`COc1ccc(NC(=O)COC(=O)c2c(-c3ccccc3)noc2C)cc1` was tested, and the AC50 was 12.6 µM (active).
In the case of `COc1ccc(-c2cc(C(=O)Nc3cnn(Cc4ccccc4C)c3)no2)cc1OC`, the AC50 is reported as “inactive”.
With `CC(C)C(C(=O)NCC1CCCO1)N(Cc1ccco1)C(=O)CNS(=O)(=O)c1ccc(F)cc1` (stereo not drawn) the AC50 was “inactive”.
In the case of `COc1ccc(/C=C(\C#N)C(N)=O)cc1OC`, the AC50 is reported as 3.16 µM (active).
For `CN1CCc2[nH]nc(-c3n[nH]c4c3CN(C)CC4)c2C1`, the activity, negative = inhibition was -15.6% [at 11.4 µM].
`COc1ccc(/C=C2\SC(=O)N(CCNC(=O)C3CC(=O)N(c4ccccc4)C3)C2=O)cc1` (stereo not drawn) was tested, and the AC50 was “inactive”.
In the case of `CCOC(=O)c1cc2c(=O)n3ccccc3nc2n(CCOC)c1=NC(=O)C(C)(C)C`, the AC50 is reported as 3.16 µM (active).
In the case of `CC(=O)N1CCC2(CCN(Cc3ccccc3)CC2)CC1`, the AC50 is reported as “inactive”.
For `CCCSc1nnc2n(N)c(=O)c3ccccc3n12`, the AC50 was 4.47 µM (active).
With `c1ccc2c(CC3=NCCN3)cccc2c1` the AC50 was “inactive”.
With `CCOC(=O)Cc1csc(NC(=O)CCCCCN2C(=O)c3ccccc3C2=O)n1` the AC50 was 1.78 µM (active).
`CCN1CCN(c2cc(=O)n(-c3cc(Cl)ccc3C)c(=O)[nH]2)CC1` was tested, and the AC50 was “inactive”.
For `COc1ccc(-n2c(=O)c(-c3cccs3)nc3cnc(N4CCNCC4)nc32)cc1`, the AC50 was 5.01 µM (active).
With `NC(N)=[N+]1CCc2ccccc2C1` the AC50 was “inactive”.
With `Cc1ccccc1C1C(C#N)=C2N=C(N)c3c(sc4c3CCCCC4)N2C2=C1C(=O)CC(C)(C)C2` (stereo not drawn) the AC50 was “inactive”.
For `COC(=O)c1c(-c2cc(OC)c(OC)c(OC)c2)c2ccnc(OCc3ncccn3)c2c(=O)n1Cc1ccnc(C)c1`, the AC50 was “inactive”.
`Cc1ccc(CCN2CC(C(=O)NCCN3CCOCC3)CC2=O)cc1` (stereo not drawn) was tested, and the AC50 was “inactive”.
`CC[C@H]1C2=C3C(CC[C@H]4C(OCc5ccc(F)cc5C(F)(F)F)OC[C@](C)([C@@H]34)N(C(=O)OC(C)(C)C)C2)C2COC(=O)OCC21` (stereo partly drawn) was tested, and the AC50 was “inactive”.
With `COCC(=O)N1CCC[C@@]2(CCN(c3ncccn3)C2)C1` the AC50 was “inactive”.
In the case of `CN(C)CCC[C@@]1(c2ccc(F)cc2)OCc2cc(C#N)ccc21`, the AC50 is reported as “inactive”.
`O=C(CSc1nc(-c2ccccc2)cs1)N1CCc2ccccc21` was tested, and the AC50 was 2.51 µM (active).
With `COC(=O)[C@@]1(Cc2ccc(F)cc2)[C@H]2c3cc(C(=O)N4CCCC4)n(Cc4ccc(OC(F)(F)F)cc4)c3C[C@H]2CN1C(=O)c1ccccc1` the AC50 was “inactive”.

— PubChem BioAssay AID1851 (National Center for Advancing Translational Sciences (NCATS), 2009)
On the % scale 0 is the no-effect control and ±100 the full control effect.
